Experimental findings from PubChem BioAssay (NCATS) are described below.

A short description of test [1]: qHTS for Inhibitors of the Functional Ribonucleoprotein Complex (vRNP) of Lassa (LASV) Arenavirus: LASV Primary Screen - GLuc reporter signal (AID 1347082; calls by dose curve; tested in HEK293 reporter line; note: % is set by controls: 0 for no effect and ±100 for the full control effect; nearly all actives have a fitted effect of over 60% in size). For orientation: qHTS replaces the single test concentration by a dilution series.
A short description of test [2]: qHTS for Inhibitors of the Functional Ribonucleoprotein Complex (vRNP) of Lassa (LASV) Arenavirus: Viability assay - alamar blue signal for LASV Primary Screen (AID 1347083; calls by dose curve; tested in HEK293 reporter line; note: % is set by controls: 0 for no effect and ±100 for the full control effect; nearly all actives have a fitted effect of over 80% in size).
Test [3] is described as follows: qHTS for Inhibitors of the Functional Ribonucleoprotein Complex (vRNP) of Lymphocytic Choriomeningitis Arenaviruses (LCMV): Viability assay - alamar blue signal for LCMV Primary Screen (AID 1347085; calls by dose curve; tested in HEK293 reporter line; note: % is set by controls: 0 for no effect and ±100 for the full control effect; nearly all actives have a fitted effect of over 80% in size).
The target in test [4] is Nucleoprotein (Lymphocytic choriomeningitis virus (strain Armstrong)) (UniProt P09992). Description: qHTS for Inhibitors of the Functional Ribonucleoprotein Complex (vRNP) of Lymphocytic Choriomeningitis Arenaviruses (LCMV): LCMV Primary Screen - GLuc reporter signal (AID 1347086; calls by dose curve; note: % is set by controls: 0 for no effect and ±100 for the full control effect; nearly all actives have a fitted effect of over 70% in size).
The nature of test [5]: Cytotoxicity counterscreen for inhibitors of SARS-CoV-2 cell entry (AID 1645845; calls by dose curve; note: % is set by controls: 0 for no effect and ±100 for the full control effect; nearly all actives have a fitted effect of over 50% in size). Put shortly:
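Expi293F/hACE2 cells seeded overnight; cpd pin-transferred in DMSO, 1 h preincubation, + media, 48 h 37 C 5% CO2; ATPLite 1step luminescence; normalized to cells and no cells.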
Background: A counterscreen serves to expose hits that act by an unwanted route or on another target.

Test [6] addresses Cytochrome P450 3A4 (Homo sapiens) (UniProt P08684). Description: qHTS Assay for Inhibitors and Substrates of Cytochrome P450 3A4 (AID 884). Note: % is set by controls: 0 for no effect and ±100 for the full control effect; nearly all actives have a fitted effect of over 50% in size. Summed up: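 20 nM human CYP3A4 with 25 uM Luciferin-PPXE (at KM) in 200 mM KPO4, preincubated 10 min with compound; NADPH regeneration started a 60 min RT reaction. Luciferin detected by luminescence, normalized to 57 uM ketoconazole as full inhibition.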

The nature of test [7]: qHTS Assay for Lipid Storage Modulators (AID 1519; calls by dose curve; for activity change, negative = inhibition: % is set by controls: 0 for no effect and ±100 for the full control effect). The note with it: Drosophila S3 cells, BODIPY lipid droplet/cell ratio, laser cytometry, cells loaded with oleic acid. Put shortly: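 Cells seeded at 5,000 per well were treated with compounds over a concentration series and loaded with oleic acid (400 uM, as added). Lipid droplet fluorescence (488 nm excitation, 500-530 nm channel) was read by laser-scanning cytometry and normalized to 20 uM Triacsin C.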

Test [8] concerns the target Ubiquitin carboxyl-terminal hydrolase 1 (Homo sapiens) (UniProt O94782). Description: Inhibitors of USP1/UAF1: Pilot qHTS (AID 504865).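 Note: rhodamine fluorescence freed from ubiquitin-rhodamine substrate followed over time; top concentration of the series differs between compounds; % is set by controls: 0 for no effect and ±100 for the full control effect; nearly all actives have a fitted effect of over 35% in size.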 Summed up:
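Enzyme-free wells gave the negative control, while test wells held 1nM USP1/UAF1 preincubated with compound for 15 min at room temperature. Ub-Rho at 150nM final started the reaction, and fluorescence at 480/540 nm was recorded kinetically.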

Test [9] in a line: qHTS Assay for Identification of Small Molecule Antagonists for Thrombopoietin (TPO) Signaling Pathway (AID 918). Note: potency is the fitted concentration of half-maximal effect; nearly all actives have a fitted effect of over 60% in size. The conditions noted are these: TPO-dependent cell signaling reporter, antagonist mode. Summed up: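 Murine Ba/F3 cells expressing human TPO receptor and a Glycoprotein IIb promoter-luciferase reporter, IL-3-starved overnight, treated with compound plus TPO at EC50 (26 pM final). After 24 h at 37 C, luminescence read to detect inhibitors.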

The target of test [10] is Alpha-galactosidase (Coffea arabica) (UniProt Q42656). Description: Counterscreen for Glucocerebrosidase Inhibitors: qHTS Assay for Coffee Bean alpha-Galactosidase at pH 4.5 (AID 957).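 Note: plate controls were enzyme alone for no effect and no enzyme for full effect.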 Summed up:
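Coffee bean enzyme (2 nM) with 80 uM 4-methylumbelliferyl alpha-D-galactopyranoside in 50 mM citric acid, 0.005% Tween-20, pH 4.5, 20 min at room temperature; compounds 0.7 nM–77 uM. Stopped at pH 10, fluorescence 365/440 nm; AC50 from Hill fits.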

For test [11] the target is unchanged. Description: Counterscreen for Glucocerebrosidase Inhibitors: qHTS Assay for Coffee Bean alpha-Galactosidase at pH 5.9 (AID 998).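 Note: plate controls were uninhibited enzyme for no effect and no-enzyme basal signal for full effect.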 Summed up:
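Green coffee bean enzyme (2 nM final) was incubated with compounds (0.7 nM–77 uM) and 4-methylumbelliferyl alpha-D-galactopyranoside (80 uM) in citrate buffer pH 5.9, 20 min at room temperature. High-pH stop; fluorescence 365/440 nm; AC50 from Hill fits.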

Test [12] is described as follows: qHTS for differential inhibitors of proliferation of Plasmodium falciparum line D10 (AID 1877).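 Note: potency is the fitted concentration of half-maximal effect; parasites grown with compound for 72 h before DNA staining.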
Test [13] in a line: qHTS for differential inhibitors of proliferation of Plasmodium falciparum line W2 (AID 1883).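 Note: potency is the fitted concentration of half-maximal effect; parasites grown with compound for 72 h before lysis and staining.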 The conditions noted are these: Potency: Plasmodium falciparum W2 proliferation inhibition.
Test [14] has as its target RecQ-like DNA helicase BLM (Homo sapiens) (UniProt P54132). Description: qHTS Validation Assay for Inhibitors of Bloom's syndrome helicase (BLM) (AID 2364).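 Note: plate controls were DMSO vehicle for no effect and enzyme-free control for full effect.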 Put shortly:
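BLM 50 nM in 25 mM Tris-HCl pH 8.0, 5 mM NaCl, 2 mM MgCl2, 1 mM DTT, 0.01% Tween-20, 2.5 ug/ml poly(dI-dC); 15 min cpd preinc, RT. Start: 200 nM forked DNA + 2 mM ATP (final). TAMRA read, 2 reads 2 h apart.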

Test [15] is described as follows: Cytometric Cell-Based qHTS for Inhibitors of the mTORC1 Signaling Pathway in MEF (Tsc2-/-, p53-/-) Cells (AID 2660).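 Note: percent of cells above a phospho-rpS6 to PI ratio cutoff in each well; plate controls were DMSO for no effect and rapamycin for full effect.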 Put shortly:
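Tsc2-/-, p53-/- MEFs (empty vector) exposed to compound 24 h at 37 C, fixed, stained with Alexa-488 anti-phospho-rpS6 Ser235/236 and propidium iodide. Acumen laser scanning; phospho-S6/PI ratio thresholded against 7.5 nM rapamycin, reported as % positive cells.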

Test [16] can be described thus: Validation screen for small molecules that induce DNA re-replication in MCF 10A normal breast cells (AID 463097). Note: 0% is about no effect; nearly all actives have a fitted effect of over 60% in size. Summed up: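 Following 48 hr compound incubation (37 C, 5% CO2), MCF 10A cells receive Hoechst for 40 min at 37 C. Nuclei are then scanned (excitation 405 nm, emission 500-530 nm) for total fluorescence intensity.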
Test [17] in a line: Quantitative high throughput screen for delayed death inhibitors of the malarial parasite plastid, 96 hour incubation (AID 488745). Note: potency is the fitted concentration of half-maximal effect; nearly all actives have a fitted effect of over 70% in size. Summed up:
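Luciferase-expressing P. falciparum in erythrocytes (2% hematocrit, 0.1% parasitemia) incubated with compound for 96 h at 37 C, 5% CO2, in RPMI 1640 with 0.5% Albumax. Growth inhibition read as decreased luminescence.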

Test [18] concerns the target Chromobox protein homolog 1 (Homo sapiens) (UniProt P83916). Briefly: qHTS Validation Assay for Inhibitors of HP1-beta Chromodomain Interactions with Methylated Histone Tails (AID 488953).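 Note: loss of AlphaScreen luminescence from HP1-beta binding biotinylated H3K9me3 peptide; % is set by controls: 0 for no effect and ±100 for the full control effect; nearly all actives have a fitted effect of over 50% in size.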 Summed up: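 HP1-beta (50 nM) preformed 30 min with biotinylated H3(1-18)K9me3 peptide (50 nM) in PBS pH 7.4, 0.01% Tween-20. Compounds added for 30 min at room temperature. Complex disruption read by AlphaScreen with streptavidin donor/nickel chelate acceptor beads (10 ug/mL each).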

The target of test [19] is D(1A) dopamine receptor (Homo sapiens) (UniProt P21728). Briefly: HTS Assay for Allosteric Agonists of the Human D1 Dopamine Receptor: Primary Screen for Agonists (AID 488981). Note: 0% is about no effect. Put shortly:
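Tetracycline-induced HEK293 T-REx cells force-coupled to calcium signalling were incubated overnight at 30 C and dye-loaded at room temperature. Calcium flux over 180 s after compound addition flagged agonists; a further 180 s read after EC20 dopamine flagged potentiators.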

A short description of test [20]: Inducers of the Endoplasmic Reticulum Stress Response (ERSR) in human glioma: Validation (AID 504836). Note: 0% is about no effect. Summed up:
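Stably transfected U87-MG human glioma cells carrying a GRP78-based luminescent sensor were seeded at 1000 cells/well, pin-dosed with compounds and incubated 16 h. Luciferase reagent was then added, and end-point luminescence was read after 10 min at room temperature.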

Test [21] in a line: qHTS for Inhibitors of ATXN expression: Validation (AID 588378). Note: potency is the fitted concentration of half-maximal effect; nearly all actives have a fitted effect of over 75% in size. Summed up: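 After a 2 h attachment and 24 h compound incubation, HEK293-ATXN2-FFLuc wells are read for fluorescence at 405 nm excitation/525 nm emission as a viability measure, then for Bright-Glo luminescence reflecting ATXN2 expression.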
Test [22] concerns the target Arylsulfatase A (Homo sapiens) (UniProt P15289). Description: qHTS screen for enhancers of Arylsulfatase A (ASA1): LOPAC Validation Assay (AID 720538). Summed up: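 Cell-based enhancement test: residual ASA activity in SV40-transformed I179S patient fibroblasts is measured by pNCS turnover (0.5mM final, 14h, room temperature) following 48h compound incubation; higher fluorescence indicates activation.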

The mark [23] stands for this setting: measured here: cell count channel max response.
The mark [24] stands for this setting: measured here: lipid channel max response.

The structures appear in SMILES notation. Where “and” joins values, the source holds several entries; their conditions need not be identical. Equal entries are not always repeated. Inconclusive results are not listed. Calls of active or inactive are those of the source. Unless noted, calls come from the whole dose curve; as a rule, active = well fitted curve in the direction sought with a large enough effect; inconclusive = small, poorly fitted or top-dose-only effect, or another doubt; inactive = no such curve, though single readings can be large; an effect the other way counts as inactive or inconclusive.

Sequence of Nucleoprotein (Lymphocytic choriomeningitis virus (strain Armstrong)) (P09992 whole entry, looked up): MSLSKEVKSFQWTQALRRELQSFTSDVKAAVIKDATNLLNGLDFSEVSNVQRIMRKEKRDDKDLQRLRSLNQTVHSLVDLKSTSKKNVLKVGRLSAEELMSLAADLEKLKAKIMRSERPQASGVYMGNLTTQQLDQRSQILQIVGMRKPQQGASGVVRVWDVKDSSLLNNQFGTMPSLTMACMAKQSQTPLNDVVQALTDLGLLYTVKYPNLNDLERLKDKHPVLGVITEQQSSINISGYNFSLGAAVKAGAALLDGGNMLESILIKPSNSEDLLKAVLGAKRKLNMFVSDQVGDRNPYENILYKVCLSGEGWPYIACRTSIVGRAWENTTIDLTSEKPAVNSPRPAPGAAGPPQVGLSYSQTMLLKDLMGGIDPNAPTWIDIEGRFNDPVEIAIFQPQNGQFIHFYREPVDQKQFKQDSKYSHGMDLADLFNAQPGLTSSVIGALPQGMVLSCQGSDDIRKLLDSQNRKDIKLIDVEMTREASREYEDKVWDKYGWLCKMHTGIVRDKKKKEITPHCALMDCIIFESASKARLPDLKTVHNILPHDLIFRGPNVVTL
Sequence of Alpha-galactosidase (Coffea arabica) (Q42656 whole entry, looked up): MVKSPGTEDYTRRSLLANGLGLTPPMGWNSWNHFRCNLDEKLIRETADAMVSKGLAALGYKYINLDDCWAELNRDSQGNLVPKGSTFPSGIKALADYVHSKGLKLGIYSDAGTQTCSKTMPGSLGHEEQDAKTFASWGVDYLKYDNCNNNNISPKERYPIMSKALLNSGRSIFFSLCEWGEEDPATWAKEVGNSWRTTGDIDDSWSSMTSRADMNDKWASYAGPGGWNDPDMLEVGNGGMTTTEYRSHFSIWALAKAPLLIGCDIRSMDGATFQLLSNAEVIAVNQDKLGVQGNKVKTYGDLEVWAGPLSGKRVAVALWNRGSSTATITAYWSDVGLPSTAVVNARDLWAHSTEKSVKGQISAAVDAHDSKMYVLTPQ
Sequence of D(1A) dopamine receptor (Homo sapiens) (P21728 whole entry, looked up): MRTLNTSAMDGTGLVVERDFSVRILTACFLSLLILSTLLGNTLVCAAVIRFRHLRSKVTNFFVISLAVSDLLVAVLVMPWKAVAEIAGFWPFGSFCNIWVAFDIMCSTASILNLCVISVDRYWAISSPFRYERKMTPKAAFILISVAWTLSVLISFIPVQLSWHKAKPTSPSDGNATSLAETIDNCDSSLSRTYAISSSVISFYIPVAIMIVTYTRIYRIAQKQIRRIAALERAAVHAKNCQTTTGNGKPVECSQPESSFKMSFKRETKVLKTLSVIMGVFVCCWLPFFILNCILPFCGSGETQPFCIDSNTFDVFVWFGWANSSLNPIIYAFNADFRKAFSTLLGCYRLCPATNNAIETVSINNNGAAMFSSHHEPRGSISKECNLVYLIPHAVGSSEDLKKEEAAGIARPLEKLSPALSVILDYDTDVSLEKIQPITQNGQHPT
Sequence of Arylsulfatase A (Homo sapiens) (P15289 whole entry, looked up): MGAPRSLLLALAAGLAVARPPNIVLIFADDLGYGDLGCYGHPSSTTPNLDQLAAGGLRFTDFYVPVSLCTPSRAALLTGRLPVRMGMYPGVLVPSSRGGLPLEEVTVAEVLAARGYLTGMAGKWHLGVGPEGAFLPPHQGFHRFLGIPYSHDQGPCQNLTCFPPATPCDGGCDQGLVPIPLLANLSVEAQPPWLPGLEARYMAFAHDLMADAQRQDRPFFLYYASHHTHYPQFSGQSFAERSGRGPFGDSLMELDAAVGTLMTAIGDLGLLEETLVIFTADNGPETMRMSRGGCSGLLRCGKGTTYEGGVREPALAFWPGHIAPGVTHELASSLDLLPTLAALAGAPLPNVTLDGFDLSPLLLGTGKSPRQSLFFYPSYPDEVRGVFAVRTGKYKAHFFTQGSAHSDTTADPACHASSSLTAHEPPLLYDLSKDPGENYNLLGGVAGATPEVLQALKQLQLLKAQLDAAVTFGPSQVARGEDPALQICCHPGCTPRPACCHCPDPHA
Sequence of RecQ-like DNA helicase BLM (Homo sapiens) (P54132 whole entry, looked up): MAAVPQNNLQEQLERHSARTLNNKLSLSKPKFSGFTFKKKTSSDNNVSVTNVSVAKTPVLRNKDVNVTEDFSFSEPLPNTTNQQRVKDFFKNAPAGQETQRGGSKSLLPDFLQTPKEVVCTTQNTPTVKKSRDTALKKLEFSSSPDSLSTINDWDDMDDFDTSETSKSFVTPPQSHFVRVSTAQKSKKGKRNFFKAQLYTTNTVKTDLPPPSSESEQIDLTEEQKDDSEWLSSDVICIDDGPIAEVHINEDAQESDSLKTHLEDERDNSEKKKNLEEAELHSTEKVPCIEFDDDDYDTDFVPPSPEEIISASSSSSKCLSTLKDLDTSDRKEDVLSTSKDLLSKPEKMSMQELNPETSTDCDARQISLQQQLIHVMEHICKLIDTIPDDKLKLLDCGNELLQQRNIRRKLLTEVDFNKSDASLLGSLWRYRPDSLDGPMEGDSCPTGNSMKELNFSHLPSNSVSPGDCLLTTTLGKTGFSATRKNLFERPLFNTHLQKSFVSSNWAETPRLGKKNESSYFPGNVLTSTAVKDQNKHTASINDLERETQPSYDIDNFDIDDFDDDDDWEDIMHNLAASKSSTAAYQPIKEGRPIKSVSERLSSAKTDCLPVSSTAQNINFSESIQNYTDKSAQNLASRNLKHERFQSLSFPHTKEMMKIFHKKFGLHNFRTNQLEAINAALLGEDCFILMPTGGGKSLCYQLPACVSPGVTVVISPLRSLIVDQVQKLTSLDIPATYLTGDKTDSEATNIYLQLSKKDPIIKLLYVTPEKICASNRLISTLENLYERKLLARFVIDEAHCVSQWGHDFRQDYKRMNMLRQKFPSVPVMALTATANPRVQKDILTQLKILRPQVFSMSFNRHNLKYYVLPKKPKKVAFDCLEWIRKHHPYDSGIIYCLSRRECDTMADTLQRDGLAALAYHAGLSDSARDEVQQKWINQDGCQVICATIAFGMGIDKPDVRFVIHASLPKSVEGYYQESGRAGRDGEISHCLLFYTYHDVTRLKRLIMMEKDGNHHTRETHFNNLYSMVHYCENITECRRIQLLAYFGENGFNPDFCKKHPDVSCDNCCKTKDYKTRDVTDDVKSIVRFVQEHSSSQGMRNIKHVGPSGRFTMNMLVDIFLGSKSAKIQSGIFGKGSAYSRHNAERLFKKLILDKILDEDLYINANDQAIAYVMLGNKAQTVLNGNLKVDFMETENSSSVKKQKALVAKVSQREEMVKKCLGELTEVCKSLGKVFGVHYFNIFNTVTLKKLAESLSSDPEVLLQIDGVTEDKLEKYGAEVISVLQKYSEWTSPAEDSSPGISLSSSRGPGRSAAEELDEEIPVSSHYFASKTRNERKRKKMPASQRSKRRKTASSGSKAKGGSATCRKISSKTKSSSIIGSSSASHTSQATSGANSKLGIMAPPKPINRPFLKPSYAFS
Sequence of Ubiquitin carboxyl-terminal hydrolase 1 (Homo sapiens) (O94782 whole entry, looked up): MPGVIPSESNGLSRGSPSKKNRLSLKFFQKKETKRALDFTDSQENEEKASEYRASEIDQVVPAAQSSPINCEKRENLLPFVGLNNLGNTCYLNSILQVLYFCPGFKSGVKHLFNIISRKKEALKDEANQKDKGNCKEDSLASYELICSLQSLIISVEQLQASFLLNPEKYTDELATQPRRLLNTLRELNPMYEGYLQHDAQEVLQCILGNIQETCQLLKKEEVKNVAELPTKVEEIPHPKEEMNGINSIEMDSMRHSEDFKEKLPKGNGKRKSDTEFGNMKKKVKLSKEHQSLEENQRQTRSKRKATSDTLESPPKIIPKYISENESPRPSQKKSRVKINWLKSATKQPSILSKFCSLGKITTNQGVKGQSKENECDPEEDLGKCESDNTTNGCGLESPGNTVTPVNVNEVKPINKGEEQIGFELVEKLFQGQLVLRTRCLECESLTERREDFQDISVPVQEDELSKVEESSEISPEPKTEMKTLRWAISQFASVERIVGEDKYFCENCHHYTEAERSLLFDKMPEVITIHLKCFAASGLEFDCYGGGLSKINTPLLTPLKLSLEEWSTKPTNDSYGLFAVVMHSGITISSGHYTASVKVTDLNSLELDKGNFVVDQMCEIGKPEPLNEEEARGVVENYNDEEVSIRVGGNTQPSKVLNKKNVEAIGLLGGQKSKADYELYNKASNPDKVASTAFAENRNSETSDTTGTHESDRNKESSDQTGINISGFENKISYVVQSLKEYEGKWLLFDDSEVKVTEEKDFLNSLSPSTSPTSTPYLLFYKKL
Sequence of Cytochrome P450 3A4 (Homo sapiens) (P08684 whole entry, looked up): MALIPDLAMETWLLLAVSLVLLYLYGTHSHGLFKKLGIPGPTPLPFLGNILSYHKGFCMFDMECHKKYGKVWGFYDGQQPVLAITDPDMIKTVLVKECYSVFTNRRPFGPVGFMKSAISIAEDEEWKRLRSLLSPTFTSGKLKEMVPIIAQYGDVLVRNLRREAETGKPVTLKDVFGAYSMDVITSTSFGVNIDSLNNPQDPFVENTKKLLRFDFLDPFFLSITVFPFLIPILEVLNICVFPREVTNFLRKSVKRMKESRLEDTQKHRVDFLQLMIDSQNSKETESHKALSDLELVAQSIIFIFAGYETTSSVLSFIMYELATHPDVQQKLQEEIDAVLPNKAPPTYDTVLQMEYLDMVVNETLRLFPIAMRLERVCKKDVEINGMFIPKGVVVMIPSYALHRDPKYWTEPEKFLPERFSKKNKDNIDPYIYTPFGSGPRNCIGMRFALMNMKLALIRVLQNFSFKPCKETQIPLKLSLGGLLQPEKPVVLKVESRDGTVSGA
Sequence of Chromobox protein homolog 1 (Homo sapiens) (P83916 whole entry, looked up): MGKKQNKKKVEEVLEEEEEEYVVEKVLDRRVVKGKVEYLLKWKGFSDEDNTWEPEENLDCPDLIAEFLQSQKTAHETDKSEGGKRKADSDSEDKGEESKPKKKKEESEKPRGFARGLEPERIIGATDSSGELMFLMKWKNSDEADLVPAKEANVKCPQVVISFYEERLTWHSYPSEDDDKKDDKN

As for `C#CCN(C)CC1=Cc2ccccc2Oc2ccccc21`, the Potency entry in test [1], in test [2], in test [3], in [4] and in test [5] was “inactive” each time.

`CN[C@@H](Cc1c[nH]c2ccccc12)C(=O)O`: the Potency entry in test [6], in [8], in test [1], in test [2], in test [3] and in [4] was “inactive” in each case. Besides, the activity change, negative = inhibition in test [7] (at 57.5 µM (top of the series)) is 2.25% (inactive). Further, the max response in [7] (setting [23]) was -7.03%; in test [7] (setting [24]), 3.12%.

Regarding `CNCC[C@H](Oc1ccc(C(F)(F)F)cc1)c1ccccc1`, the Potency in [9] is 12.6 µM (active) and 10 µM (active); in test [12], 12.6 µM (active); in test [13], 4.47 µM (active); in [17], 1.17 µM (active); in [21] it was 14.1 µM (active). Besides, the call in test [10], in test [11], in [15], in test [19] and in [20] was inactive. Also, in test [7] (at 25.7 µM (top of the series)), the activity change, negative = inhibition was -1.04% (inactive). Besides, the figures for the max response in test [7] (setting [23]) and in [7] (setting [24]) were 11.3% and 10.4%, respectively. In addition, the Potency result in [14], in test [16], in test [18], in test [22], in test [1] and in test [2] was “inactive” in each case. For the same compound, the Potency entry in test [3] and in test [4] was “inactive” each time.
